Targets with a hit are over-represented here; the source holds about 8,800 in all. About 0.5% of all pairs of compound and target were hits.
How the values were obtained:
Assay in all cases: log2 fold change, soluble protein after heating vs DMSO (PISA); higher = thermal stabilisation; K562 lysate, 10 uM; active = over 0.2 and 3.5 SD of the protein, either way, in both replicates (recomputed)
erlotinib = compound: C#Cc1cccc(Nc2ncnc3cc(OCCOC)c(OCCOC)cc23)c1 [erlotinib]
How it was run: (§1)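 K562 pellets were dounce-homogenised in PBS pH 7.4 with 1 mM MgCl2, and the crude extract at 1 mg/mL protein was treated with 10 μM compound for 30 min. Aliquots were heated for 3 min across 48°C-58°C, pooled, and brought to 0.5% NP-40 at 4°C; soluble protein was the supernatant after 21,000xg for 90 min. Soluble protein was quantified by TMTpro 16plex LC-MS/MS with channel sums equalised, and reported as log2 fold change in thermal stability against DMSO controls, with values from duplicates.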

[1] = compound: C/C(=N\NC(=O)C1=CC(=CC=C1)S(=O)(=O)N2CCOCC2)/C3=C(C=CC(=C3)Cl)O
How it was run: as §1

[2] = compound: C1=CC(=CC=C1C2=NC3=C(N2)C=C(C=C3)C(=O)N)OC4=CC=C(C=C4)Cl
How it was run: as §1

[3] = compound: C1=CC2=C(C=CC(=C2)/C=C\3/C(=O)NC(=NCC4=CC=CS4)S3)N=C1
How it was run: as §1

[4] = compound: C1=CC2=NC=CN=C2C=C1/C=C/3\C(=O)NC(=O)S3
How it was run: as §1

[5] = compound: C1=CC=C(C=C1)C2=NC(=C(N2)C3=CC=NC=C3)C4=CC(=C(C=C4)Cl)O
How it was run: as §1

[6] = compound: C1=CC=C2C(=C1)C3=NNC4=CC=CC(=C43)C2=O
How it was run: as §1

[7] = compound: C1CCN(C1)C(=O)NC2=CC=CC(=C2)NC3=NC=C(C(=N3)NCCC4=CN=CN4)Br
How it was run: as §1

[8] = compound: C1CN(CCC1(CC2=CC=C(C=C2)Cl)N)C3=NC=NC4=C3C=CN4
How it was run: as §1

IRAK-1-4 Inhibitor I = compound: C1COCCN1CCN2C3=CC=CC=C3N=C2NC(=O)C4=CC(=CC=C4)[N+](=O)[O-] [IRAK-1-4 Inhibitor I]
How it was run: as §1

Measured: log2 fold change

POLR2M (UniProt P0CAP2)
inactive: erlotinib 0.075 | [1] -0.053 | [2] 0.014 | [3] 0.034 | [4] -0.013 | [5] 0.027 | [6] -0.045 | [7] -0.182 | [8] -0.002 | IRAK-1-4 Inhibitor I 0.026

PPIL3 (UniProt Q9H2H8)
inactive: erlotinib 0.022 | [1] 0.071 | [2] 0 | [3] -0.016 | [4] -0.039 | [5] -0.012 | [6] -0.028 | [7] -0.004 | [8] 0.071 | IRAK-1-4 Inhibitor I 0.03

PICALM (UniProt H0YEH1)
inactive: erlotinib -0.004 | [1] -0.111 | [2] 0.053 | [3] 0.066 | [4] -0.021 | [5] -0.015 | [6] 0.106 | [7] -0.219 | [8] -0.333 | IRAK-1-4 Inhibitor I 0.053

PUF60 isoform 2 (UniProt Q9UHX1)
inactive: erlotinib 0.102 | [1] -0.094 | [2] 0.083 | [3] -0.019 | [4] -0.064 | [5] -0.088 | [6] -0.005 | [7] -0.045 | [8] 0.033 | IRAK-1-4 Inhibitor I -0.011

PICALM (UniProt Q13492)
inactive: erlotinib -0.019 | [1] -0.035 | [2] 0.02 | [3] -0.021 | [4] 0.01 | [5] -0.06 | [6] -0.014 | [7] -0.016 | [8] 0.001 | IRAK-1-4 Inhibitor I 0.026

PDS5A (UniProt Q29RF7)
inactive: erlotinib 0.043 | [1] -0.015 | [2] -0.029 | [3] 0.052 | [4] 0.032 | [5] 0.012 | [6] -0.038 | [7] -0.005 | [8] 0.001 | IRAK-1-4 Inhibitor I -0.015

PCBP2 (UniProt F8VRH0)
inactive: erlotinib 0.084 | [2] -0.182 | [5] -0.092 | IRAK-1-4 Inhibitor I 0.11

PFN1 (UniProt I3L3D5)
inactive: [4] 0.054 | [5] 0.045 | [7] 0.009 | [8] 0.03 | IRAK-1-4 Inhibitor I 0.005

PPP2R5B (UniProt Q15173)
UniProt Q15173, sequence (Q15173 whole entry, looked up): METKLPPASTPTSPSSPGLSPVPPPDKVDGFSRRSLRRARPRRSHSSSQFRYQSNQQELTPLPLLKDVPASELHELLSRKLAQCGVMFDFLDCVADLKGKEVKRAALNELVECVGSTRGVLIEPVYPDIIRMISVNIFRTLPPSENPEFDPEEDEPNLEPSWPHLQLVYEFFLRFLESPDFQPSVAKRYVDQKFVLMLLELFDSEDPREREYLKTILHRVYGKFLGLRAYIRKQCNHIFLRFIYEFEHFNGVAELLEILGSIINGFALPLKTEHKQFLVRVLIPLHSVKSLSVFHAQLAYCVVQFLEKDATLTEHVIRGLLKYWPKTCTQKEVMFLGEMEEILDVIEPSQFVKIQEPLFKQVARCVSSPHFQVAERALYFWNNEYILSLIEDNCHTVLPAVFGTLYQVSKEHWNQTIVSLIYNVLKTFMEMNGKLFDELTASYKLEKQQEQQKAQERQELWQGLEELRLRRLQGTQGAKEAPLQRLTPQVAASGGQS
inactive: erlotinib -0.026 | [1] 0.038 | [2] 0.056 | [3] -0.106 | [4] 0.123 | [5] 0 | [6] 0.052 | [7] -0.051 | [8] -0.042 | IRAK-1-4 Inhibitor I 0.016

POLR2M (UniProt Q6EEV4)
UniProt Q6EEV4, sequence (Q6EEV4 whole entry, looked up): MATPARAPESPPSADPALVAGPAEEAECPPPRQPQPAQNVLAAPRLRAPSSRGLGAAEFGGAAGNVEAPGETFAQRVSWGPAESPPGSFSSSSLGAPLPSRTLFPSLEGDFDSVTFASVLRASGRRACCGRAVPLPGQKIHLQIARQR
inactive: erlotinib 0.011 | [1] 0.164 | [2] -0.025 | [3] -0.031 | [4] -0.045 | [6] -0.111 | [7] 0.052 | [8] -0.01

PECR (UniProt Q9BY49)
inactive: [7] -0.004 | [8] 0.056

PRIMPOL (UniProt Q96LW4)
UniProt Q96LW4, sequence (Q96LW4 whole entry, looked up): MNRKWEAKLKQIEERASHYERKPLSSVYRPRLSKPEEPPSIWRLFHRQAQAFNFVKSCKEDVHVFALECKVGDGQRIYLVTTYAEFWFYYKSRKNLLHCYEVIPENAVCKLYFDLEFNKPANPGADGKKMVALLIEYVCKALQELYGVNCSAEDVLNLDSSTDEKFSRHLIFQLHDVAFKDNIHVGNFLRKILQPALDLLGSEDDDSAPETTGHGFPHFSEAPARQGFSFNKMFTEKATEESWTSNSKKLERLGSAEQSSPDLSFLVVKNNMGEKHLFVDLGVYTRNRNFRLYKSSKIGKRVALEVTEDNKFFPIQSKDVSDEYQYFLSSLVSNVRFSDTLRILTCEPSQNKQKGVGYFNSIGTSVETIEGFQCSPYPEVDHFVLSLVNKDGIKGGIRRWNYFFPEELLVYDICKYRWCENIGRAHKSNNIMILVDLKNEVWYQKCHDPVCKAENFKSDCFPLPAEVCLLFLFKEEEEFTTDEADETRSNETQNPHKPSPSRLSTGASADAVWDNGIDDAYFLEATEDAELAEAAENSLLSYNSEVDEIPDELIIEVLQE
inactive: erlotinib -0.063 | [1] 0.007 | [2] -0.02 | [3] -0.025 | [4] 0.076 | [5] -0.013 | [6] 0.019 | [7] 0.009 | [8] -0.046 | IRAK-1-4 Inhibitor I 0.059

PHOSPHO2 (UniProt C9JD35)
inactive: [7] 0.069 | [8] -0.21

PRG4 (UniProt Q92954)
inactive: [4] -0.296 | [5] -0.027 | IRAK-1-4 Inhibitor I 0.057

PPP1R14C (UniProt Q8TAE6)
inactive: [1] 0.018 | [3] -0.092 | [4] -0.05 | [5] 0.001 | [6] 0.021 | [7] 0.052 | [8] -0.02 | IRAK-1-4 Inhibitor I -0.014

PYGO2 (UniProt Q9BRQ0)
inactive: erlotinib -0.047 | [2] 0.045 | [4] -0.039 | [5] 0.115 | [7] 0.012 | [8] 0.049 | IRAK-1-4 Inhibitor I 0.051

PHGDH, A0A286YFE1
inactive: [4] -0.166

POM121C (UniProt A8CG34)
inactive: erlotinib 0.001 | [2] 0.027 | [4] 0.032 | [5] -0.064 | IRAK-1-4 Inhibitor I -0.069

PFN3 (UniProt P60673)
inactive: [1] -0.231 | [3] -0.078 | [6] -0.162 | [7] -0.041 | [8] 0.155

PIP5K1A (UniProt Q99755)
inactive: erlotinib 0.036 | [2] -0.14 | [4] 0.022 | [5] -0.062 | IRAK-1-4 Inhibitor I -0.195

NA (UniProt Q4G0T1)
inactive: erlotinib -0.178 | [5] 0.017 | IRAK-1-4 Inhibitor I 0.002
active: [2] 0.348

PIK3CD (UniProt O00329)
UniProt O00329, sequence (O00329 whole entry, looked up): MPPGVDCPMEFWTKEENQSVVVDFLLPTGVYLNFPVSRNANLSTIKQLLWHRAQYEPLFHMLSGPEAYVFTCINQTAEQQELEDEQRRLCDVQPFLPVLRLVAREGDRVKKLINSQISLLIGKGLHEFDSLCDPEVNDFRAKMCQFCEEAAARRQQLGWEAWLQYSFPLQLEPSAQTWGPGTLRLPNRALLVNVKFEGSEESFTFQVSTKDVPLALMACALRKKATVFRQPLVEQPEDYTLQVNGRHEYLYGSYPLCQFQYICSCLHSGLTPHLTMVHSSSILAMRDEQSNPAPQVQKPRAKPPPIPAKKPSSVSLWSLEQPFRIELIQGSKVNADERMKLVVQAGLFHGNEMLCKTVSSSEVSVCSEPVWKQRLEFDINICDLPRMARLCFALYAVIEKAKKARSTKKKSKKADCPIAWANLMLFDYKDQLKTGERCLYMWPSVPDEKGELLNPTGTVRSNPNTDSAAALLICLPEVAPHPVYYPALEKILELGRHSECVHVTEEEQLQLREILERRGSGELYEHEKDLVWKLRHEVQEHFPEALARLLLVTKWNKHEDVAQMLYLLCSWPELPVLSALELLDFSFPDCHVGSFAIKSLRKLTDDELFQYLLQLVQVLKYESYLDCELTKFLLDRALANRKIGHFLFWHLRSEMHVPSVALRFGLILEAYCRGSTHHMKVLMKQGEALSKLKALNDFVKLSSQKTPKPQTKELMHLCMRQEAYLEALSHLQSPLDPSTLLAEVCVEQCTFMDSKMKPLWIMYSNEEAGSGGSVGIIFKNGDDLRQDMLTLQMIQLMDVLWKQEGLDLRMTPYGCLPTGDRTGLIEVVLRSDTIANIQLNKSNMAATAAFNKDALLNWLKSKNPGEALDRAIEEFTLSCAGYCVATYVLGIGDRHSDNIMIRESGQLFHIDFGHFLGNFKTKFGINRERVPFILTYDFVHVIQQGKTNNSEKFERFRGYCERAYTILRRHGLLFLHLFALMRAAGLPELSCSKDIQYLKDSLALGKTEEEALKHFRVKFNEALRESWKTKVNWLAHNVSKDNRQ
inactive: erlotinib -0.014 | [1] -0.162 | [2] -0.095 | [3] 0.034 | [4] 0.091 | [5] -0.031 | [6] 0.098 | IRAK-1-4 Inhibitor I 0.109

PPME1 (UniProt Q9Y570)
inactive: erlotinib 0.129 | [2] 0.003 | [4] -0.09 | [7] -0.025 | [8] -0.033

PRADC1 (UniProt Q9BSG0)
inactive: erlotinib -0.016 | [2] 0.027 | [4] 0.018 | [5] 0 | IRAK-1-4 Inhibitor I 0.017

PTMA isoform 2 (UniProt P06454)
inactive: [4] 0.015

PPIC (UniProt P45877)
inactive: erlotinib 0.049 | [1] -0.042 | [2] 0.119 | [3] 0.025 | [4] 0.265 | [5] -0.032 | [6] 0.036 | IRAK-1-4 Inhibitor I 0.06

PIAS2 (UniProt O75928)
inactive: erlotinib 0.043 | [1] -0.277 | [2] 0.035 | [3] 0 | [5] 0.019 | [6] 0.039 | [7] 0.037 | [8] -0.002 | IRAK-1-4 Inhibitor I 0.053

PNPLA4 (UniProt P41247)
inactive: [1] 0.064 | [3] 0.1 | [5] 0.051 | [6] 0.1 | [7] 0.086 | [8] 0.09 | IRAK-1-4 Inhibitor I -0.001

PHC1 (UniProt P78364)
inactive: [1] 0.032 | [3] -0.004 | [4] -0.075 | [6] -0.051 | [7] 0.021 | [8] -0.01

POLR2F (UniProt U3KPV3)
inactive: [7] -0.055 | [8] 0.084

PTK2 isoform 2 (UniProt Q05397)
inactive: erlotinib 0.002 | [2] 0.006 | [4] -0.114 | [7] 0.193 | [8] -0.016

PHKG1 isoform 2 (UniProt Q16816)
UniProt Q16816, sequence (Q16816 whole entry, looked up): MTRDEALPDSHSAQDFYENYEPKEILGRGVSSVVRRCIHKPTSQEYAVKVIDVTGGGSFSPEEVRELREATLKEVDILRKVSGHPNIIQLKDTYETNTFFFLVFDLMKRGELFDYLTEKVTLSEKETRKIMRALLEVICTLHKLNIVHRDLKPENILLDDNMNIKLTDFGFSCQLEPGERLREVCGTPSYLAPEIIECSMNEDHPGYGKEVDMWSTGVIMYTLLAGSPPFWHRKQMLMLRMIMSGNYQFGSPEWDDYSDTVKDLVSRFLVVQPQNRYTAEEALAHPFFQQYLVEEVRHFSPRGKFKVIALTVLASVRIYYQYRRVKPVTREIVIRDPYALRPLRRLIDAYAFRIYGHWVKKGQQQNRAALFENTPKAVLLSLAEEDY
inactive: erlotinib 0.003 | [1] -0.127 | [2] 0.187 | [3] 0.061 | [5] 0.029 | [6] 0.399 | [7] 0.157 | [8] 0.014 | IRAK-1-4 Inhibitor I -0.102

PRR4 (UniProt Q16378)
UniProt Q16378, sequence (Q16378 whole entry, looked up): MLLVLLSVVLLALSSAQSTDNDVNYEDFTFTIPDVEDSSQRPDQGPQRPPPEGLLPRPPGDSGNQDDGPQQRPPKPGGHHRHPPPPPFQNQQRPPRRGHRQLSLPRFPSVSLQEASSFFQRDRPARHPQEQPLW
inactive: erlotinib -0.097 | [1] 1.59 | [2] -0.193 | [3] -0.167 | [5] -0.11 | [6] -0.484 | [7] -0.127 | [8] 1.09 | IRAK-1-4 Inhibitor I -0.048

PUF60 (UniProt Q9UHX1)
inactive: erlotinib 0.001 | [1] 0.003 | [2] -0.01 | [3] 0.011 | [4] -0.018 | [5] -0.018 | [6] 0.01 | [7] 0.003 | [8] 0.003 | IRAK-1-4 Inhibitor I -0.023

PIK3CG (UniProt P48736)
inactive: erlotinib 0.045 | [1] 0 | [2] -0.011 | [3] 0.045 | [5] -0.047 | [6] -0.005 | [7] 0 | [8] 0.003 | IRAK-1-4 Inhibitor I -0.011

PPP2R5C isoform 2 (UniProt Q13362)
inactive: erlotinib 0.003 | [1] 0.044 | [2] 0.024 | [3] -0.046 | [4] 0.186 | [5] 0.024 | [6] 0.013 | IRAK-1-4 Inhibitor I 0.052

PCBP2 (UniProt F8W0G4)
inactive: erlotinib -0.117 | [1] -0.36 | [2] -0.007 | [3] -0.102 | [4] 0.022 | [5] 0.005 | [6] -0.236 | [7] -0.241 | [8] 0.079 | IRAK-1-4 Inhibitor I 0.093

PHF14 (UniProt O94880)
inactive: [1] 0.032 | [3] -0.01 | [4] -0.06 | [5] -0.086 | [6] 0.045 | [7] -0.423 | [8] 0.432 | IRAK-1-4 Inhibitor I 0.035

PICALM (UniProt H0YCY1)
inactive: erlotinib -0.09 | [2] 0.108

PTGES2 (UniProt Q9H7Z7)
inactive: erlotinib 0.008 | [1] 0.056 | [2] -0.133 | [3] 0.066 | [4] -0.054 | [5] 0.174 | [6] 0.162 | [7] 0.028 | [8] -0.023 | IRAK-1-4 Inhibitor I 0.161

PDE4DIP (UniProt E9PS60)
inactive: erlotinib 0.026 | [1] -0.056 | [2] -0.13 | [3] 0.044 | [6] 0.039 | [7] 0.114 | [8] 0.063

PRRG1 (UniProt O14668)
inactive: [5] -0.006 | IRAK-1-4 Inhibitor I 0.06

PPP1R11 (UniProt O60927)
inactive: erlotinib -0.046 | [2] 0.015 | [4] 0.01 | [5] 0.004 | [7] 0 | [8] -0.03 | IRAK-1-4 Inhibitor I 0.132

PLXND1 (UniProt Q9Y4D7)
UniProt Q9Y4D7, sequence (Q9Y4D7 whole entry, looked up): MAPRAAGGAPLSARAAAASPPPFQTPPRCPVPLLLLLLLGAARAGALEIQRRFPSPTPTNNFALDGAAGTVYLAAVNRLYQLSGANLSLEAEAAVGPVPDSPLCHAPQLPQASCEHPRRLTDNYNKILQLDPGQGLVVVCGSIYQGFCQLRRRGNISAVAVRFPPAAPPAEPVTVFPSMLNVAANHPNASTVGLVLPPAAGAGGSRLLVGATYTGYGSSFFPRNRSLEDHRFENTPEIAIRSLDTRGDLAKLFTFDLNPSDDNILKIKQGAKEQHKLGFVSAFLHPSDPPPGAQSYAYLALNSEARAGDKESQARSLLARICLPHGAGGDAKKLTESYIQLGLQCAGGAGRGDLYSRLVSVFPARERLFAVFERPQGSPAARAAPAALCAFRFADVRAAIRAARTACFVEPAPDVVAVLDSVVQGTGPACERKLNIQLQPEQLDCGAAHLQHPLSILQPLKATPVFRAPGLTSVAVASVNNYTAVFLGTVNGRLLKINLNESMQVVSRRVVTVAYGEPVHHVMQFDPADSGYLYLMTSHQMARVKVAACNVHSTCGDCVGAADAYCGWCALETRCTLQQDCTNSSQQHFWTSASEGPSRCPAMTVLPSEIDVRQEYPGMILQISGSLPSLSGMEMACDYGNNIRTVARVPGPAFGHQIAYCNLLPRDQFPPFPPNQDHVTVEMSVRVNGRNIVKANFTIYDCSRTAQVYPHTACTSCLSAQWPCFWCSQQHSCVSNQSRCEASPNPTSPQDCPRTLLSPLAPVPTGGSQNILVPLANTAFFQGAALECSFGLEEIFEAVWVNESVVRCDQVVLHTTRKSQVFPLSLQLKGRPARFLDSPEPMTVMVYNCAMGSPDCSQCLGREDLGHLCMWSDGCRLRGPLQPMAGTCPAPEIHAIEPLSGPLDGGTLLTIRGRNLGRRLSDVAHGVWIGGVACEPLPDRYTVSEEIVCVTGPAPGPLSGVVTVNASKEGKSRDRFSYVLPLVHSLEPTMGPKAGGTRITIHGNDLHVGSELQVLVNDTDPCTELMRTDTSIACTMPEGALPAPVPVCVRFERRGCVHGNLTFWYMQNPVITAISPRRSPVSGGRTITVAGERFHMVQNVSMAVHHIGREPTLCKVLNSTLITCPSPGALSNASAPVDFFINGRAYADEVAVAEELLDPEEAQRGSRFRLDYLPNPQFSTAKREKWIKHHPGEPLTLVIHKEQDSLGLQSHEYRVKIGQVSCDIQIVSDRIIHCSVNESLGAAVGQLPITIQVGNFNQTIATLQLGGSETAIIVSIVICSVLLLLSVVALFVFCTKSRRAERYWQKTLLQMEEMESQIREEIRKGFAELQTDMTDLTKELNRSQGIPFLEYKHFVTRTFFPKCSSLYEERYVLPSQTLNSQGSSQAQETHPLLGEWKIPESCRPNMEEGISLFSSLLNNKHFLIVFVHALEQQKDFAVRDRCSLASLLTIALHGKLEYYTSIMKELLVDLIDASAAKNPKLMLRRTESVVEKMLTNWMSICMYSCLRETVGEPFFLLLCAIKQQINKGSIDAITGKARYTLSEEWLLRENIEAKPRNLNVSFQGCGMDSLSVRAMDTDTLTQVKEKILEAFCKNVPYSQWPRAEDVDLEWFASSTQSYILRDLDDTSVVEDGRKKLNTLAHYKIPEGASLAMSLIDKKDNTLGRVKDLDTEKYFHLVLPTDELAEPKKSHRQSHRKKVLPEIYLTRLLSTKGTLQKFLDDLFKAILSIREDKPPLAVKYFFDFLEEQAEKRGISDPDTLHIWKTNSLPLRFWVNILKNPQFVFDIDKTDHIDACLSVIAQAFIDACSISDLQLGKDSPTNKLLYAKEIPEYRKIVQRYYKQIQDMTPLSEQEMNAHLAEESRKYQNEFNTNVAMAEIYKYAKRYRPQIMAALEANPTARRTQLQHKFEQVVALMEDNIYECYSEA
inactive: erlotinib -0.067 | [2] 0.073 | [4] -0.048 | [5] -0.016 | IRAK-1-4 Inhibitor I -0.032

PEX2 (UniProt P28328)
UniProt P28328, sequence (P28328 whole entry, looked up): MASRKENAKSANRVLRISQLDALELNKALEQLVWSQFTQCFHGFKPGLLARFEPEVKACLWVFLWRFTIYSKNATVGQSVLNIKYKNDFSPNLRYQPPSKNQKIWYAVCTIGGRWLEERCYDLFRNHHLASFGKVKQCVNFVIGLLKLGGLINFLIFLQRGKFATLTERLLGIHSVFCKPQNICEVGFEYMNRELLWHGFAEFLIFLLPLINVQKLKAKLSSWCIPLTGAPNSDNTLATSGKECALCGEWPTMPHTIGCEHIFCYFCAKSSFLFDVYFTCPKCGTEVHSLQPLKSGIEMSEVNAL
inactive: erlotinib 0.106 | [2] 0.068 | [3] 0.048 | [4] -0.128 | [5] 0.082 | [6] -0.119 | IRAK-1-4 Inhibitor I -0.04
active: [1] -0.731

Reference: the supplement of paper PMC10849652
